# Data from PubChem BioAssay (NCI).
# Compounds without any hit were thinned out: in the full panel of roughly 83,000, 20% have a hit.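 A percent growth of 40 corresponds to 60% growth inhibition; 0 means no net growth; -100 means all cells died. Active threshold: below 10.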 A number with no mark means an inactive call. Calls of active or inactive are those of the source.
# Test system: HL-60(TB) leukemia
# Assay: NCI-60 one-dose screen, 48 h (100 = growth as untreated, 0 = no growth, -100 = all killed)
# Conditions: 10 µM unless noted
row,SMILES,growth
1,COc1ccc(Cn2c(Br)c3c(c2Br)-c2nc(N)sc2CC3)cc1,-16% (active)
2,CN1C[C@@H](c2ccc(Cl)cc2)[C@]2(NC(=S)N(c3ccccc3)C2=O)[C@@]12C(=O)NC1C=CC(Br)=C[C@H]12 (some centres undefined),40.2%
3,CN=C(N)N/N=C(\C)c1ccc2c(c1)Cc1cc(/C(C)=N/NC(N)=NC)ccc1-2,-23.2% (active)
4,O=[N+]([O-])c1ccc(Sc2cccc[n+]2[O-])c2nonc12,-49.1% (active)
5,CC(=O)OCCO,105%
6,Oc1ccccc1/C=N/Nc1ccc2ccccc2n1,-8.13% (active)
7,CC(=O)Nc1ccc(CC#N)cc1Br,123%
8,O=C(N=c1oc2ccccc2cc1-c1cc2ccccc2[nH]1)c1ccc(Cl)cc1,26.2%
9,CC(C)=CCC[C@](C)(O)[C@H]1CC[C@]2(C)[C@@H]1CC[C@@H]1[C@@]3(C)C/C(=C/c4ccc(Br)cc4)C(=O)C(C)(C)[C@@H]3CC[C@]12C,92.9%
10,C=C(C)COC(=O)c1ccccc1C(=O)OCC1(C)CO1 (centres undefined),133%
11,CNC(=O)c1cc(Oc2ccc3nc(NC(=O)Nc4ccc(Cl)cc4)sc3c2)ccn1,98.9%
12,CCN(CC)c1ccc(C(=O)c2ccccc2)cc1,87.4%
13,Cc1ccc(Cn2cc(COc3ccc4c5ccnc(C)c5n(CCCc5ccccc5)c4c3)nn2)cc1,77.6%
14,C#C[C@]1(O)CC[C@H]2[C@@H]3CC=C4c5nc(Nc6ncccn6)sc5CC[C@]4(C)[C@H]3CC[C@@]21C,60.4%
15,C(=N\Nc1nnn(Cc2ccccc2)n1)/c1ccccc1,5.57% (active)
16,O=C(Nc1nc(C(=O)N2CCN(C(c3ccccc3)c3ccccc3)CC2)cs1)c1ccc(NC2CCCCC2)c([N+](=O)[O-])c1,98.5%
17,COc1ccc(CNC(=O)c2c(C)n([O-])c3ccccc3[n+]2=O)cc1,101%
18,Cn1c2ccc(Cl)cc2c2nn(C(=O)c3ccccc3)c(=O)nc21,113%
19,Nc1nc(NC2CC2)c2ncn(C3C=CC(CO)C3)c2n1 (centres undefined),86.6%
20,N=C(N)c1ccc(-c2ccc(-c3ccc(Cl)cc3Cl)s2)cc1F,-49.7% (active)

row,SMILES,growth
1,COc1cc2c(cc1OC)C(=O)C(Br)CC2 (centres undefined),27.3%
2,Oc1ccccc1O,55.8%
3,CC(=O)OCC(OC(C)=O)C(OC(C)=O)C(OC(C)=O)C(OC(C)=O)C(/C=N/Nc1ccccc1)=N/Nc1ccccc1 (centres undefined),59.4%
4,NC(=O)OCCO,106%
5,CC(C)c1ccc(NC(=O)Cc2ccc(Nc3ncnc4cc(-c5cnn(CCN(C)C)c5)ccc34)cc2)cc1,-66.4% [30 µM] (active)
6,O=C(Nc1ccc(F)c(Cl)c1)Nc1ccc(Cl)c(Cl)c1,25%
7,CC1=CC[C@@H]2CC[C@]3(C)[C@H](CC[C@@H]4[C@@]5(C)CCCNC(C)(C)[C@@H]5CC[C@]43C)[C@H]2[C@@H]1C,21.7%
8,COc1cc2c(cc1OC)-c1ccc3cc4c(cc3c1N(CCN1CCCC1)C2)OCO4,-39.7% (active)
9,Cc1nn(-c2cccc(Cl)c2)c(C)c1N=Nc1ccc(Br)cc1,77.9%
10,COCCCNc1nc(NC(=O)c2cc(Br)cc(C(F)(F)F)c2)cc(-c2cccnc2)n1,94.6%
11,COc1ccc(Cc2cnc(NC(=O)c3ccc4c(c3)OCCO4)s2)cc1,-42.1% (active)
12,Cc1ccccc1CC(N)C(=O)O (centres undefined),103%
13,O=c1cc(CSc2nnc(-c3ccccc3)n2-c2ccc(F)cc2)c2ccc3ccccc3c2o1,99.5%
14,Cc1cc2nc(C(Cl)Cl)nc(-c3ccccc3)n2n1,-14.1% (active)
15,COc1cc(Cc2cc(-c3ccccc3)nn(Cc3ccccc3)c2=O)cc(OC)c1OC,19.3%
16,Cc1nc2sccn2c1-c1csc(Nc2ccccc2Cl)n1,19.2%
17,c1cc(-c2nnc(SSc3ncnc4nc[nH]c34)o2)ccn1,18%
18,Oc1ccccc1C=Nc1ccc(N2CCN(c3ccccc3)CC2)cc1,54.6%
19,CNCCNc1nc2ccccc2c2c(=O)c3cc(F)ccc3sc12,-33.1% (active)
